These results are taken from ChEMBL document CHEMBL3988442, “University of Dundee, Small-Polar-MMV Screening Library” (2021).

The structures appear in SMILES notation. For some of these results: Results with a measured potency or affinity are listed apart.

Design in all cases: scale not given: direction of the effect not stated beside the values
Test [1] has as its target Protein translocase subunit SecA (Escherichia coli (strain K12)) (UniProt P10408). As to the kind of experiment: Assay to Identify E. coli SecA ATPase Inhibitors. Format: functional. To be noted: 30 µM.
The target of test [2] is T1, Ubiquitin-activating enzyme e1, putative (Leishmania donovani (strain BPK282A1)) (UniProt E9BSI1).
T1 sequence (whole entry): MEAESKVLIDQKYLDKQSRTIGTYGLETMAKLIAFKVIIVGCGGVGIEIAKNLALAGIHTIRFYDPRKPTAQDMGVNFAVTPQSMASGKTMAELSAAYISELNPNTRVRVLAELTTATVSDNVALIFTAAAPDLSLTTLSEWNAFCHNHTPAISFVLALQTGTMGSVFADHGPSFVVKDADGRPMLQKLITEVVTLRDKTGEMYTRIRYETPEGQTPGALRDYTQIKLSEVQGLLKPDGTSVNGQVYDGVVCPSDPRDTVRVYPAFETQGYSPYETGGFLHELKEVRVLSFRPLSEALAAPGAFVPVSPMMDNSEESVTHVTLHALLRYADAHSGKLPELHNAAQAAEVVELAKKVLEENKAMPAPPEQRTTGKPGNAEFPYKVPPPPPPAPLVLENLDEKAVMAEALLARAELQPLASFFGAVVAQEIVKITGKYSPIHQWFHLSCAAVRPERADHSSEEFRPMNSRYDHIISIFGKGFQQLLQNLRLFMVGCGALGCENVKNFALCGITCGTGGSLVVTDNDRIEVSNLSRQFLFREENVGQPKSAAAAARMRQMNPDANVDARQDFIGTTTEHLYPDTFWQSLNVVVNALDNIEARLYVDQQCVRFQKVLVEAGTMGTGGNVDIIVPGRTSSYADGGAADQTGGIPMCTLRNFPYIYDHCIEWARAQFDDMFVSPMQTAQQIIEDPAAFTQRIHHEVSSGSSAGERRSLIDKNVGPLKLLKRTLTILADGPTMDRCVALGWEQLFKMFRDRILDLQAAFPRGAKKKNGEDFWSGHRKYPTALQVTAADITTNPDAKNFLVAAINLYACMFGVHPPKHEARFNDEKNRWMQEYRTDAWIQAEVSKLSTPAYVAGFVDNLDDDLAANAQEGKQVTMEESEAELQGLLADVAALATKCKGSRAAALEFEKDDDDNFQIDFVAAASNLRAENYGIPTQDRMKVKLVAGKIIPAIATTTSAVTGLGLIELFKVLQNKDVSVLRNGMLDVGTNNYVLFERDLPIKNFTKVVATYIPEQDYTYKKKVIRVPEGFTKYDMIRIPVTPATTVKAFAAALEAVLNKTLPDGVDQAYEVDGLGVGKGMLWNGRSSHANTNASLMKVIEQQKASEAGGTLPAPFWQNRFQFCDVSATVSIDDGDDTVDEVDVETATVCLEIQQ
In words: Leishmania donovani Ubiquitin Activating Enzyme (LdE1). Format: functional. To be noted: 30 µM.

Test [3] concerns the target T2, Aspartate--tRNA(Asp/Asn) ligase (Mycobacterium tuberculosis (strain ATCC 25618 / H37Rv)) (UniProt P9WFW3). Note: in the data most compounds retested in dose-response had high values.
T2 sequence (whole entry): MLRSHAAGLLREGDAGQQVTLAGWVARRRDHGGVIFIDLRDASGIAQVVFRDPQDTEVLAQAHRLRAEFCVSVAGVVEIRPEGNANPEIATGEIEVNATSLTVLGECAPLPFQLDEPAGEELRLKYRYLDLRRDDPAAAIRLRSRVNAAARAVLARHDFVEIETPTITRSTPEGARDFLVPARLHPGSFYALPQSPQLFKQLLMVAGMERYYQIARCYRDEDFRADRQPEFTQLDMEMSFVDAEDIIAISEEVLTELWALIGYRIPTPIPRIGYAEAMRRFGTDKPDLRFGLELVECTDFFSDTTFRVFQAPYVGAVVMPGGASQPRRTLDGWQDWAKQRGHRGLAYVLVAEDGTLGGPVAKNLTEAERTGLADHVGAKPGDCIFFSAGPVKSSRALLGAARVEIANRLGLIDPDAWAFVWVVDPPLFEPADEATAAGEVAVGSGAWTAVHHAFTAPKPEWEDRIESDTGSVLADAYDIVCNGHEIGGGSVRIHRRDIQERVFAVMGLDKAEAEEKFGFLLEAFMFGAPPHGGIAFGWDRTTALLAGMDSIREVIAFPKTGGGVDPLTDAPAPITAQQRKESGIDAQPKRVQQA
As to the kind of experiment: Assay for Asp RNA synthetase-1 from Mycobacterium tuberculosis. Format: functional. To be noted: 30 µM.

The target of test [4] is AMP-activated protein kinase, AMPK (Homo sapiens) (UniProt P54646+O43741+P54619+Q9UGJ0+Q9Y478+Q13131+Q9UGI9). As to the kind of experiment: AMP-dependent Kinase enzyme assay. An in vitro enzyme assay that detects ADP turnover that is directly proportional to AMPK activity. This uses naive AMPK that is activated during the assay with MK-8722. In kind it is functional. As to conditions: 30 µM.

Test [5] has as its target Sialic acid-binding Ig-like lectin 9 (Homo sapiens) (UniProt Q9Y336). As to the kind of experiment: Hs-Siglec9 ALPHAscreen SOP 20170721. To be noted: 10 µM. For orientation: Bead proximity is the source of the signal in Alpha formats.
The test system of test [6] is Trypanosoma cruzi. In words: Trypanosoma cruzi phosphomannomutase and mannose-1-phosphate guanylyltransferase assay. Format: functional. As to conditions: 10 µM.
The target of test [7] is T3, Arginase-2, mitochondrial (Homo sapiens) (UniProt P78540).
T3 sequence (whole entry): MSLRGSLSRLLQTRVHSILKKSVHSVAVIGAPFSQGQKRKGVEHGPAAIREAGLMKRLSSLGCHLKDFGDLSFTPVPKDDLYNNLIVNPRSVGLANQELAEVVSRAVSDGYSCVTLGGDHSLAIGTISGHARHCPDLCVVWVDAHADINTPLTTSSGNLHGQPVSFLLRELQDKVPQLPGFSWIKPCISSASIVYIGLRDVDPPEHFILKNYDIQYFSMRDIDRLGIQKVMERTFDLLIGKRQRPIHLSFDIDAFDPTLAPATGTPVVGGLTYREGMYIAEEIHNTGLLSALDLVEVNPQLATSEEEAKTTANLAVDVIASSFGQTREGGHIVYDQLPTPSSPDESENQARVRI
As to the kind of experiment: in vitro enzyme assay to detect the production of urea directly proportional to the activity of Arginase II. Note: in the data most compounds retested in dose-response had high values. In kind it is functional. As to conditions: 33.3 µM.

Test [8] has as its target T4, Proteasome subunit beta (Trypanosoma cruzi) (UniProt O96673).
T4 sequence (whole entry): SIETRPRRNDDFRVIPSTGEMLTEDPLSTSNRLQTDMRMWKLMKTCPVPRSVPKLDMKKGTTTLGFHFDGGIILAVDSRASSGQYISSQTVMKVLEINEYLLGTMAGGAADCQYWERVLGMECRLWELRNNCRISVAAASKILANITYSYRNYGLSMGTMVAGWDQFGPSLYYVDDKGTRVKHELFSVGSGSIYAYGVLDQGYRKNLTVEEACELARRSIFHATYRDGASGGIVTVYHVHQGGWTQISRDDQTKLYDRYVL
In words: Trypanosoma cruzi proteasome chymotrypsin-like activity (TcProtChymo) assay. Note: in the data most compounds retested in dose-response had high values. Format: functional. To be noted: 9.37 µM.

Test [9] is filed under the species Homo sapiens. In words: To identify inhibition of the IFN signalling (Jak-Stat) pathway via expression of an eGFP reporter gene under the control of an IFN-stimulated response element (ISRE) containing MxA promoter. In kind it is functional. To be noted: 30 µM. A general note: Reporter assays use an easily measured gene product as a stand-in for the process of interest.

The target of test [10] is Shiga toxin 2 (Escherichia coli O157:H7) (UniProt P09385+P09386). In words: E. coli 0.157:H7 Shiga Toxin SOP - stx2 screening assay. As to conditions: 30 µM. Format: functional.
Test [11] addresses T5, Tyrosyl-tRNA synthetase, putative (Trypanosoma cruzi (strain CL Brener)) (UniProt Q4DSP6).
T5 sequence (whole entry): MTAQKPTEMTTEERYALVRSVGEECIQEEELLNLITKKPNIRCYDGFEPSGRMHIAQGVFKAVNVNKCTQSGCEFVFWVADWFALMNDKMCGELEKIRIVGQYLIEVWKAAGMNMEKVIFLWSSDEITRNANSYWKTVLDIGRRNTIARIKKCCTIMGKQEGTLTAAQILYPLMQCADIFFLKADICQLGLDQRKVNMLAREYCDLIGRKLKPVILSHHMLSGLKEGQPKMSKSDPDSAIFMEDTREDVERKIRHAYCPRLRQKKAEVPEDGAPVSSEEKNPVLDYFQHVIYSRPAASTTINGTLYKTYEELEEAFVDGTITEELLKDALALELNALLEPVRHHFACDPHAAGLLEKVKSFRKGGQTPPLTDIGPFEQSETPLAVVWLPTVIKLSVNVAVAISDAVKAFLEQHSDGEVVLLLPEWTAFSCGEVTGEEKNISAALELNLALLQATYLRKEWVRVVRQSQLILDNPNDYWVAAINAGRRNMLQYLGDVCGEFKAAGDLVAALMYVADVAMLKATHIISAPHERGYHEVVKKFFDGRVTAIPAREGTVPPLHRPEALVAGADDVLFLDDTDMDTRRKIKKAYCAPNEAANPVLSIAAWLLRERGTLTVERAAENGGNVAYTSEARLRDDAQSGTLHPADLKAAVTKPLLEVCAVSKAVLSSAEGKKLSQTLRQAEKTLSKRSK
In words: Trypanosoma cruzi tyrosyl tRNA synthetase (TcYRS) _High Tyrosine SOP. Note: in the data most compounds retested in dose-response had high values. Format: functional. As to conditions: 30 µM.

Test [12] has as its target T5, Tyrosyl-tRNA synthetase, putative (Trypanosoma cruzi (strain CL Brener)). In words: Trypanosoma cruzi tyrosyl tRNA synthetase (TcYRS) SOP. Format: functional. To be noted: 30 µM.
Test [13] deals with Chromo domain-containing protein 1 (Saccharomyces cerevisiae (strain ATCC 204508 / S288c) (Baker's yeast)) (UniProt P32657). As to the kind of experiment: ScCHD-1 Enzyme Inhibition Assay. Note: in the data most compounds retested in dose-response had high values. As to conditions: 30 µM. Format: functional.
Chain of Chromo domain-containing protein 1 (Saccharomyces cerevisiae (strain ATCC 204508 / S288c) (Baker's yeast)) (P32657 whole entry, the tested form may be a part): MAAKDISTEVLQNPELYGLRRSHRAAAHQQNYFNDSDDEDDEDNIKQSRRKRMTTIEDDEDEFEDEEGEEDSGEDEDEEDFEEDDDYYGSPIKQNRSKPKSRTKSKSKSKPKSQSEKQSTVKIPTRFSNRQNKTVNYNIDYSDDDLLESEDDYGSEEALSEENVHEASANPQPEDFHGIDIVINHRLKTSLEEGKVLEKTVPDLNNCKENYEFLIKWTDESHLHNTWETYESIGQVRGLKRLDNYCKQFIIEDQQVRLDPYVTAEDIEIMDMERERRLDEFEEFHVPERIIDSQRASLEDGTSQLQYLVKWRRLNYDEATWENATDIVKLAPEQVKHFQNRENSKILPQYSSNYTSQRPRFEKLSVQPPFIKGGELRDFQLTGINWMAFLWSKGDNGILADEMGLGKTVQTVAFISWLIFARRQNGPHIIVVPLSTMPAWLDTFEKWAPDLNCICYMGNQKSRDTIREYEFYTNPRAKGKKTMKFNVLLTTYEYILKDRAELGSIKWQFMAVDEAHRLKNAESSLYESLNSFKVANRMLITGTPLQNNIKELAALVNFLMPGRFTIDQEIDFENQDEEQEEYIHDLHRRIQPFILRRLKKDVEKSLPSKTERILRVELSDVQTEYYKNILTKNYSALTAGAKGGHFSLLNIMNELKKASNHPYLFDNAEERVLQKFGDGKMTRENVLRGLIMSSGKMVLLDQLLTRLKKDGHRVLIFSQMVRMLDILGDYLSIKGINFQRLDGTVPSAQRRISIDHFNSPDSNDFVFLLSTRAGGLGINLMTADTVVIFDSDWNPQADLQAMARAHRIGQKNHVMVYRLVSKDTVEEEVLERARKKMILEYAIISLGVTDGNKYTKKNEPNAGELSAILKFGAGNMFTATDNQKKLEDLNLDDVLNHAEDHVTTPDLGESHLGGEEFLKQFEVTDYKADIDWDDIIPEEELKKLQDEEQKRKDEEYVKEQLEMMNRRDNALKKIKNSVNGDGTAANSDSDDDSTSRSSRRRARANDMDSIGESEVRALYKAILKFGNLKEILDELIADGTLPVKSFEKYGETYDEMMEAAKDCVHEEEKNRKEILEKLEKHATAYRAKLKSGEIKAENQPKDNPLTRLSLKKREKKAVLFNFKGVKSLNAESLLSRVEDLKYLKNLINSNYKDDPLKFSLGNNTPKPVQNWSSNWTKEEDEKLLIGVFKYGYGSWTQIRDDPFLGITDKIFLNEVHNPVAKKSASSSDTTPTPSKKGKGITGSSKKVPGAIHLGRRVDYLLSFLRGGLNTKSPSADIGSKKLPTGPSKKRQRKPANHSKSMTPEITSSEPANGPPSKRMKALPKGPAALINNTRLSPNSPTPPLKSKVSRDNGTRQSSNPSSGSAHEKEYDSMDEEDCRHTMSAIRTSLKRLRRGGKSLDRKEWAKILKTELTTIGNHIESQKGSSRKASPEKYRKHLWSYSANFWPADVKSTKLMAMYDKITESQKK

Chain of Sialic acid-binding Ig-like lectin 9 (Homo sapiens) (Q9Y336 whole entry): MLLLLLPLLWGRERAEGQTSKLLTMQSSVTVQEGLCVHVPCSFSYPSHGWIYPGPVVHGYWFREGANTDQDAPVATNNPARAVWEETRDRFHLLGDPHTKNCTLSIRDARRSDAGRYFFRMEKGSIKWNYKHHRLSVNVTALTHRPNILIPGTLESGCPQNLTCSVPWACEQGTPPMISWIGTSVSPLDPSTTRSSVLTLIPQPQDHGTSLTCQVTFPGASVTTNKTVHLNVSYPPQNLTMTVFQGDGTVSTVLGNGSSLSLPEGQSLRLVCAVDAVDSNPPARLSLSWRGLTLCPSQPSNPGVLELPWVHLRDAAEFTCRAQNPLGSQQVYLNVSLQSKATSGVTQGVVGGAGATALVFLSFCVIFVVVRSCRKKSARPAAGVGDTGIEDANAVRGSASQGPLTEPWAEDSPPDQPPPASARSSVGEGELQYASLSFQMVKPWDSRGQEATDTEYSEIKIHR
Chain of Protein translocase subunit SecA (Escherichia coli (strain K12)) (P10408 whole entry): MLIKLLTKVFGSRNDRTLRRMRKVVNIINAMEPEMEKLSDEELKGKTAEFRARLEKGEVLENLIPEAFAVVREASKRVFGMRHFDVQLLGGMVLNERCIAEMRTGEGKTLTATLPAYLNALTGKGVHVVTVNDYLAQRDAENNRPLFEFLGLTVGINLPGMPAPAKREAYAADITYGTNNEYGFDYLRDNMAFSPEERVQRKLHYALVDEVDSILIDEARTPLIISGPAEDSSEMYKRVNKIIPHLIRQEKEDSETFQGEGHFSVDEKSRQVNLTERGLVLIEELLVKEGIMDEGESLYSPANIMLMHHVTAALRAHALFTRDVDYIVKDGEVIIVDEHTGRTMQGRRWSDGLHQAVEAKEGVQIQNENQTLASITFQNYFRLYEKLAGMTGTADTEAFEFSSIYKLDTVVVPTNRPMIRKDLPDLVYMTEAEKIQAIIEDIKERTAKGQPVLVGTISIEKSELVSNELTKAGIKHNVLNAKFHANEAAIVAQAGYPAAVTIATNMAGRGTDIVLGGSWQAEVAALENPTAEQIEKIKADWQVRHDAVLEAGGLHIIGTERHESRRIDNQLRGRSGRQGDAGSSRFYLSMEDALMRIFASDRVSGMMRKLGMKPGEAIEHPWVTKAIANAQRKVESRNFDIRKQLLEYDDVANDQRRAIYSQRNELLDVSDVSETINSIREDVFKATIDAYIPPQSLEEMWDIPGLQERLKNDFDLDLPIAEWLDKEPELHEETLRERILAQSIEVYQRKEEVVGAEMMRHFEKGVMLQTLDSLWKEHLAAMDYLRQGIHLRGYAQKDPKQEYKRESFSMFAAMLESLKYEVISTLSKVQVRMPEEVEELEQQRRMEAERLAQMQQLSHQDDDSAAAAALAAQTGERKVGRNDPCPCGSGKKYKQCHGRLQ

For `CCN1CCC2(CC1)CC(Nc1ncccn1)CO2` (stereo unspecified), the Percent Effect in test [1] was -4.33%; in [2] it was 2.7%; in test [3] it was -1.65%; in test [4], -2.57%; in test [5], 1.3%; in test [6], 4.49%. For the same compound, the Percent Effect amounted to 35.8% in test [7]; 6.34% in [8]; 8.12% in test [9]; 11.5% in [10]; 6.93% in [11]; 13.4% in [12]. Besides, the Percent Effect in test [13] was -1.38%.
Regarding `c1ccc(N2CCCC3(CCN(Cc4nccs4)C3)C2)nc1` (stereo unspecified), the Percent Effect in test [1] is -1.98%; in test [2], 14.3%; in [3], -1.46%; in test [5], 3.73%; in [6], 0.75%; in test [7], -5.94%. Also, the Percent Effect in [8] is 18.4%; in test [9], 4.2%; in [10], 7.26%; in test [11], 10.6%; in [12], 20%; in test [13], -11.5%.
As to `O=C(Cc1ccc(-n2cccn2)cc1)N1CCN2CCCCC2C1` (stereo unspecified), the Percent Effect was -4.18% in test [1]; -10.7% in test [2]; -7.19% in test [3]; 2.63% in [5]; -5.42% in test [6]; 3.55% in test [7]. For the same compound, the Percent Effect is 9.58% in test [8]; 0.299% in test [9]; -24.9% in test [10]; 1.58% in [11]; 5.13% in [12]; -13.6% in test [13].
`Fc1cnc(N2CCCC3(CCN(Cc4ccsc4)C3)C2)nc1` (stereo unspecified): the Percent Effect in test [1] is -5.76%; in test [2], 3.9%; in [3], 9.59%; in test [5], -1.26%; in [6] it was 3.02%; in [7] it was -5.26%. Moreover, the Percent Effect in test [8] was 8.56%; in [9], -2.16%; in test [10], -9.72%; in [11], 6.84%; in [12], 7.69%; in [13], 14.2%.
As to `COCC(=O)N1C[C@@H]2OCCN(Cc3c(C)noc3C)[C@@H]2C1`, the Percent Effect in test [1] was -1.15%; in [2], 1.3%; in test [3], -3.8%; in test [5], -1.81%; in test [6] it was 3.02%; in [7], 17%. Further, the Percent Effect in [8] is 27.1%; in [9], 5.87%; in [10], -14.3%; in test [11], 5.79%; in [12] it was 10.3%; in test [13], 24%.
